From PubChem
Sampled rows, rich in hits. Any-hit rate of the full collection: about 9.4%.
Rab9 prom act: activates the Rab9 promoter. Huh7 Rab9 promoter-luciferase reporter, luminescence, 24 h. 2.8% of 320,000 active. Potency, µM (doses to about 9.22 µM), for the others: top-dose activation, negative = inhibition, actives largely listed as activators; further: % of control where 0% means no effect; nearly all actives have a fitted effect of over 60% in size
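Stable Rab9-luc Huh7, 1500 cells/well, 2 h settle; cmpd in DMSO, 24 h, 37 °C/5% CO2; luciferase reagent 10 min RT; luminescence.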
NPC1 prom act: activates the NPC1 promoter | Huh7 NPC1 promoter luciferase reporter, 24 h | Potency, µM (titrated, usually from 9.22 µM), without a hit: top-dose activation, hits mostly activators | 2.4% of 320,000 active | AID 485313; further: % of control where 0% means no effect; nearly all actives have a fitted effect of over 60% in size
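Luminescence read-out of NPC1 promoter-driven luciferase in stably transfected Huh7 cells; compounds delivered in DMSO and left 24 h at 37C, 5% CO2, qHTS titration format.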
SMN2 splice up: SMN2 splice variant enhancement. HEK293 SMN2-luciferase splicing reporter, luminescence, 30-36 h. Potency, µM (doses to about 46.1 µM), inactives show at the highest dose activity change, positive = activation, hits mostly activators. 2.8% of 210,000 active; further: % of control where 0% means no effect; nearly all actives have a fitted effect of over 55% in size
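HEK293 cells carry an SMN2 […]–luciferase reporter in which exon 7 inclusion puts luciferase in frame. Cells were plated 10-12 h before compound addition, then incubated 30-36 h at 37C. ONE-Glo luminescence was read; sodium butyrate at 4.5 mM final served as control.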
ELG1 DNA repair: blocks ELG1-dependent DNA repair in HEK293T cells. HEK293T ELG1-luciferase reporter, luminescence, 16 h; DNA damage induced by 5-fluorouridine. Potency, µM (highest dose often 46.1 µM), for the others: at the top dose activity change, negative = inhibition, hits mostly inhibitors. 2.3% of 330,000 active. AID 504467; further: on the % scale 0 is the no-effect control and ±100 the full control effect; nearly all actives have a fitted effect of over 55% in size
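Step one: seed 2,000 cells per well. Step two: pin-transfer compound or DMSO alongside 5-fluorouridine. Step three: incubate 16 hr, 37 °C, 5% CO2. Step four: add ONE-Glo, wait 30 min, read luminescence.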
FLuc modulator: inhibits or activates purified firefly luciferase, miR-21 counter-screen | P08659 | purified FLuc, Km substrates, luminescence inhibition | Potency, µM (series often up to 57.5 µM), inactives show at the highest dose activity change, negative = inhibition, usual class: inhibitors | 6.9% of 360,000 active | AID 588342;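 further: plate controls were vehicle for no effect and reference inhibitor for full effect; nearly all actives have a fitted effect of over 55% in size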
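Biochemical qHTS of compounds, final roughly 60 µM downward over six points, against 10 nM purified firefly luciferase using Km concentrations of substrates (10 uM D-luciferin, 10 uM ATP) in Tris acetate pH 7.5 buffer; luminescence output.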
ELG1 genotox: inducers of genotoxicity in HEK293T ELG1-luciferase cells. HEK293T ELG1-luciferase reporter, luminescence, 16 h. Potency, µM (titrated, usually from 46 µM), for inactives: at the top dose activity change, positive = activation, hits mostly activators. AID 504466. 1.3% of 330,000 active; further: % of control where 0% means no effect; nearly all actives have a fitted effect of over 60% in size
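Luminescence read-out: rising ELG1-luciferase signal, reflecting elevated ELG1 protein under genetic stress, flags genotoxic compounds. Cells were treated for 16 hr at 37 °C before ONE-Glo detection.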
ELG1 FLuc counter: luciferase inhibition in cell-free luciferin readout for ELG1 hits. shares compounds with ELG1 DNA repair. cell-free firefly luciferase luminescence counter-screen, ViewLux. Potency, µM (series often up to 46.1 µM), without a hit: at the highest dose activity change, negative = inhibition, actives largely listed as inhibitors. 3% of 350 active. AID 624247; further: on the % scale 0 is the no-effect control and ±100 the full control effect
ELG1 Luc conf: confirmation of human ELG1-dependent DNA repair inhibitors; shares compounds with ELG1 DNA repair; HEK293T ELG1-luciferase levels, luminescence; cells co-treated with 5-fluorouridine; Potency, µM (titrated, usually from 46.1 µM), for inactives: top-dose activity change, negative = inhibition, actives largely listed as inhibitors; 68% of 670 active; AID 624248; further: on the % scale 0 is the no-effect control and ±100 the full control effect; nearly all actives have a fitted effect of over 55% in size
ELG1 MMS Luc: MMS-stimulated human ELG1 repair inhibition, confirmed; shares compounds with ELG1 DNA repair; HEK293T luciferase-tagged ELG1 level, MMS stimulated; AID 624249; Potency, µM (doses to about 46.1 µM), inactives show at the top dose activity change, negative = inhibition, most hits filed as inhibitors; 53% of 670 active; further: on the % scale 0 is the no-effect control and ±100 the full control effect; nearly all actives have a fitted effect of over 60% in size
ELG1 5FU viab: confirmation of ELG1 repair inhibitors: viability with 5FU | Potency, µM (titrated, usually from 46.1 µM), for the others: at the top dose activity change, negative = viability loss, actives largely listed as cytotoxic | 670 tested, under 10 active | shares compounds with ELG1 DNA repair | cell viability with 5-FU, ELG1-dependent repair | AID 624250;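 further: ELG1-luc HEK293T cells cotreated with 5-fluorouridine at 10 µM final; viability measured 16 h after compound addition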
ELG1 MMS viab: confirmation of ELG1 repair inhibitors: viability with MMS; shares compounds with ELG1 DNA repair; Cell viability with MMS, ELG1-dependent DNA repair; Potency, µM (series often up to 46.1 µM), for the others: at the highest dose activity change, negative = viability loss, actives largely listed as cytotoxic; 33% of 670 active; AID 624251;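 further: ELG1-luc HEK293T cells co-treated with 10 µM MMS; viability read 16 h after compound addition; on the % scale 0 is the no-effect control and ±100 the full control effect; nearly all actives have a fitted effect of over 60% in size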
Cell viab unstim: counter-screen for ELG1 repair inhibitors: unstimulated cell viability. cell viability counter-screen, unstimulated, luminescence. Potency, µM (doses to about 45.9 µM), inactives show at the highest dose activity change, negative = loss of viability, hits mostly cytotoxic. 8% of 900 active. shares compounds with ELG1 DNA repair;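 further: compound exposure lasted 16 hours before reading; on the % scale 0 is the no-effect control and ±100 the full control effect; nearly all actives have a fitted effect of over 55% in size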
FLuc enzyme: firefly luciferase inhibition counter-screen | Potency, µM (top dose mostly 57.5 µM), for the others: top-dose activity, negative = inhibition, usual class: inhibitors | shares compounds with ELG1 DNA repair | purified firefly luciferase, luminescence counter-screen | 10% of 350 active; further: on the % scale 0 is the no-effect control and ±100 the full control effect
The depositor's hits bear a star; ? = inconclusive; . = no result given; [ ] = another dose, or the depositor's remark. The call rests on the fitted dose curve; in most records, active means well fitted curve in the direction sought with a large enough effect; inconclusive means small, poorly fitted or top-dose-only effect, or another doubt; inactive means no such curve, though single readings can be large; an effect the other way counts as inactive or inconclusive. Potency means the concentration at half of the fitted maximal effect.

SMILES | Rab9 prom act | NPC1 prom act | SMN2 splice up | ELG1 DNA repair | FLuc modulator | ELG1 genotox | ELG1 Luc conf | ELG1 MMS Luc | ELG1 5FU viab | ELG1 MMS viab | Cell viab unstim | others
Cn1c(=O)c2c(-c3ccccc3)n3c4ccccc4nc(-c4ccccc4)c3c2n(C)c1=O | . | . | 7% | . | -1% | . | . | . | . | . | .
O=C(CN1C(=O)C2(SCC(=O)N2c2ccc(F)c(F)c2)c2ccccc21)NCCc1ccccc1 (centres undefined) | . | . | . | . | -4% | . | . | . | . | . | .
CCCc1cc(=O)oc2cc(OCC(=O)N3CCN(C(=O)C4COc5ccccc5O4)CC3)ccc12 (centres undefined) | -6% | -1% | . | 3.7µM* | -2% | -14% | 3.1µM* | ? | ? | -8% | ?
Cc1ccc(NC(=O)C2CCCN2S(=O)(=O)c2ccc3nc(-c4ccccc4)[nH]c3c2)cc1F (centres undefined) | . | . | . | . | -14% | . | . | . | . | . | .
CCc1ccc(C(=O)COC(=O)CNC(=O)CNC(=O)Cc2ccccc2)cc1 | -2% | 1% | -7% | ? | ? | -1% | . | . | . | . | .
COc1ccc(CCN2C(=O)C3C4C=CC(C3C2=O)C2C(=O)N(CCc3ccc(OC)c(OC)c3)C(=O)C42)cc1OC (centres undefined) | -21% | -20% | -107% | 3.3µM* | 1% | -12% | ? | 6.3µM* | -3% | 5µM* | ?
Cc1nn(-c2ccc(NC(=O)c3ccncc3)cc2)c(C)c1Cl | -29% | -29% | . | 4.6µM* | -4% | -5% | 14µM* | 2.2µM* | -16% | 1.6µM* | 16µM*
CCc1nn2c(N)c(/C=C3\C=Nc4ccccc43)c(=O)nc2s1 | -3% | -6% | 11% | -13% | -16% | 5% | . | . | . | . | .
COc1cccc(N2CCN(S(=O)(=O)c3cn(C)c(C)n3)CC2)c1 | . | . | . | . | 0% | . | . | . | . | . | .
c1ccc2c(c1)CCN(c1nc(CN3CCOCC3)nc3sc4c(c13)CCCC4)C2 | -2% | 0% | ? | 10µM* | 4% | -1% | 10µM* | ? | ? | -19% | -20% | ELG1 FLuc counter=-11%;FLuc enzyme=-2%
Cc1cccc(CNC(=O)CSCc2cnn(-c3ccccc3)c2-n2cccc2)c1 | . | . | 2% | . | -20% | . | . | . | . | . | .
O=C(NNc1ccnc2cc(Cl)ccc12)C1CCCCC1 | -31% | -39% | -71% | 0.52µM* | 0% | -8% | -9% | 0.89µM* | -5% | 0.71µM* | ? | ELG1 FLuc counter=-17%;FLuc enzyme=-8%
COc1ccc(CCNC(=S)NC(=O)c2cc(OC)c(OC)c(OC)c2)cc1OC | -1% | 3% | . | 1.8µM* | 2% | -3% | 2.5µM* | 0% | ? | -1% | ?
COc1ccc(C2CC(c3c(O)cc(C)oc3=O)=NCCS2)c(OC)c1 (centres undefined) | -7% | ? | ? | ? | 11µM* | 10µM* | . | . | . | . | -15%
COc1ccc(-c2nnc3ccc(SCC(=O)Nc4nc5ccc(C)cc5s4)nn23)cc1OC | 0% | -1% | 12% | ? | 2% | 0% | 0.32µM* | 4% | ? | -2% | 28µM* | ELG1 FLuc counter=2%;FLuc enzyme=-6%
O=C(Nc1cccc(NC(=O)c2cccc([N+](=O)[O-])c2)n1)c1cccc([N+](=O)[O-])c1 | 0% | -2% | . | 2.1µM* | -13% | ? | ? | 6% | -4% | ? | ?
COc1ccc(/C=N/NC(=O)c2ccncc2)cc1CN1CCOCC1 | -8% | 1% | . | -1% | -2% | 0% | . | . | . | . | .
COc1ccc(-c2c(C)c3cc(OC(=O)N4CCOCC4)ccc3oc2=O)cc1OC | . | . | . | . | 3% | . | . | . | . | . | .
CCOC(=O)c1c(C)[nH]c(C)c1S(=O)(=O)N1CCCC(C(=O)Nc2cccc(CC)c2)C1 (centres undefined) | . | . | . | . | -4% | . | . | . | . | . | .
Cc1ccc(-c2nc3ccccc3n3nnnc23)cc1 | 1% | 2% | 13µM* | ? | -16% | ? | . | . | . | . | 3% | ELG1 FLuc counter=59%;FLuc enzyme=?
COC(=O)[C@H](Cc1ccccc1)NC(=O)O[C@@H]1C(=O)c2cc(OC)ccc2O[C@H]1c1cccc(OC)c1 | . | . | 18% | . | . | . | . | . | . | . | .
CCCNc1nc2c(c(=O)n(C)c(=O)n2C)n1Cc1cccc(C)c1 | -19% | -21% | -41% | 1.3µM* | 2% | -11% | ? | 6.3µM* | 3% | 7.9µM* | -18%
COc1ccc(C(=O)C2CCN(C(=S)NCCc3ccccc3)CC2)cc1 | -2% | 3% | 7% | 5% | 1% | 3% | . | . | . | . | .
O=C1CCC/C1=c1\s/c(=C\c2cccnc2)c(=O)n1-c1ccccc1 | 4% | 2% | -12% | 13µM* | -1% | -17% | 8.9µM* | ? | 9% | -9% | -17% | ELG1 FLuc counter=-6%;FLuc enzyme=-4%
Cc1csc(SCC(=O)Nc2cccc3nsnc23)n1 | 12% | 13% | -5% | 2.6µM* | ? | -7% | 2.8µM* | ? | -10% | -5% | -19%
